# Bioassay records: PubChem, several laboratories
# This is a sample that favours compounds with a hit; in the whole collection about 7.9% have one here.
# M1 antag: M1 muscarinic receptor (rat) antagonism; P08482; CHO-M1 cells, Fluo-4 calcium, ACh EC80 antagonist mode; stronger effect = lower value; B-score at 10 µM; hit rate 3.4% among 64,000; AID 628;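 active means calcium fluorescence response, raw or row-and-column corrected B-score, differing from the plate sample mean either way at a set confidence level, mostly lower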
# HER2 expr 66K: lowers expression of human Her2 kinase; hit rate 0.69% among 65,000; AID 645; HER2 level % of control, % at 10 µM; P04626; SKBR-3 HER2 protein level, AlphaScreen, 18-24 h; stronger effect = lower value;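 active means HER2 level under 5% of the carrier-only control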;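 further: 100% = DMSO carrier and 0% = 500 nM PU-H71 HSP90 inhibitor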
# M1 ag: activates the M1 muscarinic receptor. hit rate 3% among 64,000. CHO-M1 cells, Fluo-4 calcium fluorescence, agonist mode; stronger effect = higher value. B-score at 10 µM;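 active means fluorescence rise, raw or as B-score row- and column-corrected plate score, outside the 99.7% band of its plate's samples, either direction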
# Cav32 inh: human Cav3.2 channel inhibition, primary screen; B-score at 10 µM; Cav3.2-expressing cells, Fluo-4 calcium fluorescence FDSS; stronger effect = lower value; hit rate 4% among 100,000; AID 449739; O95180;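 active means single-dose well whose peak fluorescence ratio is a statistical outlier from its plate by either plate-standardised score or position-corrected B-score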
# PLAP activator: human PLAP activation; purified PLAP enzyme, luminescent substrate read-out; stronger effect = higher value; activation fold at 20 µM; hit rate 1.2% among 96,000; in the data active means activation fold above about 2
# Target sequence (P05187 whole entry, looked up): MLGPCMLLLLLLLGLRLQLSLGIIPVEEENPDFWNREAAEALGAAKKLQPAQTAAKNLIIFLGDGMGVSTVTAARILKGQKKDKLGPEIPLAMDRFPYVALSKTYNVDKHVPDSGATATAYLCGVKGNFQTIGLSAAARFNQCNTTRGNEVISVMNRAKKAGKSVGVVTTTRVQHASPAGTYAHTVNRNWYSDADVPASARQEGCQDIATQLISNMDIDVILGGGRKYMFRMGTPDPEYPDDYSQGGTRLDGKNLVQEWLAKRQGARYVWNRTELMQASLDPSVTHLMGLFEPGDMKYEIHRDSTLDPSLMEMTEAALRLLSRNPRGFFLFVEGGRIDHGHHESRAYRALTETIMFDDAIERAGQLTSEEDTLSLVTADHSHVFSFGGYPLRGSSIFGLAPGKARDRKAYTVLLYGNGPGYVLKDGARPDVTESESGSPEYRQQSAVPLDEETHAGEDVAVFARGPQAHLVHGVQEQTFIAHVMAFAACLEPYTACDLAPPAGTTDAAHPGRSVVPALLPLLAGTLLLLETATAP
# Starred values were filed as active, the others as inactive; · = no result given.
SMILES,M1 antag,HER2 expr 66K,M1 ag,Cav32 inh,PLAP activator
CCn1c(CSc2nc3ccccc3[nH]2)nc2cc(C(=O)O)ccc21,·,·,·,-0.766,1.9
Cc1cc(NC(=O)COC(=O)CSCc2ccc(Cl)c(Cl)c2)no1,-1.29,91.1,-0.84,-0.533,1.2
Cc1ccc(C2=NNC(=O)C(c3ccc(Cl)cc3)C2)cc1 (stereo not given),·,·,·,-2.02,0.9
CCOc1cccc(C(=O)Nc2ccc(N(CC)CC)cc2)c1,·,68.2,·,·,0.7
Cc1ccc(C(C)C)c(OCCNC(=O)c2cncc(Br)c2)c1,·,·,·,-4.91*,1
CCOc1ccc(N2C(=O)CS/C2=N/NC(=O)COc2ccc3ccccc3c2)cc1,·,·,·,-3.46*,1.4
CCC(=O)N1N=C(c2ccc(NS(C)(=O)=O)cc2)CC1c1ccc(C)cc1 (stereo not given),·,·,·,0.877,1.3
CC(C)C[C@H](NC(=O)OC(C)(C)C)C(=O)N/N=C/c1ccc2nccnc2c1,·,·,·,0.484,1.1
CCn1cc(Cl)c(C(=O)Nc2nc3ccccc3n2CCN2CCCCC2)n1,-1.52,84.3,0.822,-2.43,2.3*
COc1cccc(C(=O)Nc2nnc(-c3cccs3)o2)c1,-0.848,84.3,-0.054,·,1.6
CCOc1ccc(-n2c(SCc3ccc(C#N)cc3)nnc2-c2cccnc2)cc1,0.599,130.5,0.163,-6.8*,1.1
COc1cccc(/C=N/NC(=O)CC2C(=O)NN=C2C)c1O (stereo not given),·,·,·,0.0109,·
O=C(CN(C(=O)Cn1nnc(-c2cccs2)n1)c1ccc2c(c1)OCCO2)NC1CCCCC1,0.609,81.1,-0.991,-4.07*,1.7
O=C(CSc1nc2cc(Cl)ccc2s1)c1ccco1,0.727,-1.4*,-0.541,-0.252,1.2
O=C(C1=C[C@@H](C2CCCCC2)C[C@@H](OCCCCO)O1)N1CCOCC1,·,·,·,1.89,·
CCn1c(CC(C)C)n[nH]c1=S,0.0243,78.3,-0.224,0.441,0.9
Cc1nn(-c2ccc(Cl)cc2)c2[nH]c(=O)c(CNCc3ccc4c(c3)OCO4)cc12,-0.878,-19.3*,1.27,-0.67,1.9
C=CCNC(=S)NNC(=O)c1csc(C)c1CC,·,·,·,0.216,2.1*
COC(=O)c1ccc(C23CC4(C2)[C@H](CN(CC2CCCCC2)[C@@H]4c2ccccc2)C3c2ccccc2)cc1 (stereo not given in full),·,·,·,-0.61,·
Oc1ccc(Oc2ccc3c(C(F)(F)F)cc(C(F)(F)F)nc3n2)cc1,·,·,·,-6.92*,1
C=CCn1c(SCC(=O)N2CCc3ccccc3C2)nc2ccccc2c1=O,·,·,·,-2.3,1.3
CCN(CC)S(=O)(=O)c1ccc(NC(=O)CC(NC(C)=O)c2ccccc2)cc1 (stereo not given),·,·,·,-0.335,1.8
CCCCOc1ccc(C(=O)CCN2CCCCC2)cc1,-4.08,104.9,-0.404,0.613,·
C=CCOC(=O)C(C#N)c1nc2ccccc2nc1N1CCN(Cc2ccccc2)CC1 (stereo not given),-0.384,107.0,-0.195,0.0113,1.5
CCc1nnc(NC(=O)CN2CCN(c3nc(-c4ccccc4)cs3)CC2)s1,0.349,80.7,0.0968,-4.11,2.1*
SMILES,M1 antag,HER2 expr 66K,M1 ag,Cav32 inh,PLAP activator
Cc1ccccc1S(=O)(=O)NNC(=O)C(=O)NNc1ccccn1,·,·,·,·,2.4*
COC(=O)Cc1[nH]nc2c1C(c1cccc(OC)c1OC)C(C#N)=C(N)O2 (stereo not given),-0.0174,82.6,-0.107,0.248,2*
CN1CCN(C(=O)C2=C[C@H](c3ccccc3)C[C@H](OCc3ccc(CO)cc3)O2)CC1,·,·,·,-2.46,·
O=C(c1cccc(S(=O)(=O)N2CCOCC2)c1)N1CCCc2ccccc21,-0.0889,90.2,-0.83,0.791,1.5
O=C(/C=C(\O)c1ccc(Cl)cc1)C(=O)NNC(=O)C(O)(c1ccccc1)c1ccccc1,·,·,·,-8.63*,1.7
Cc1cc(Cl)c(S(=O)(=O)Nc2ccc3c(c2)OCO3)cc1OCC(=O)NC1CCCCC1,·,·,·,-4.23*,1.7
Cc1cccc(NC(=S)NC2CC3CCCC(C2)N3Cc2cccs2)c1 (stereo not given),·,·,·,-2.98,1.5
C/C(CCc1ccc2c(c1)OCO2)=N\N=C(/N)SC1CC(=O)N(c2ccccc2F)C1=O (stereo not given),·,·,·,-5.91*,1.1
CNC(=S)N1N=C(c2ccc(C)cc2)CC1c1ccc(Cl)cc1 (stereo not given),·,·,·,-6.25*,1.1
Cc1ccc(Cn2ccc(NC(=O)CCSc3nc(-c4ccco4)cc(C(F)(F)F)n3)n2)cc1,0.0203,89.3,0.268,-8.99*,1.3
CCOC(=O)c1c(C)oc2c1c(C(c1cccnc1)N1CCN(C)CC1)c(O)c1ccccc12 (stereo not given),-0.00266,-16.2*,3.37*,·,1.5
CCOC(=O)c1ccc(NC(=O)N(CC)CC)cc1,0.0856,84.0,-0.0266,0.4,0.9
COc1ccc(N)cc1C#N,0.121,77.0,0.847,-0.00559,1.1
O=C(NCCCN1CCOCC1)c1onc(CSc2ccc(F)c(F)c2)c1C(=O)NCCCN1CCOCC1,·,·,·,-0.0448,·
COc1ccc(-c2cc3ccccc3n2CC(O)Cn2nc(C)cc2C)cc1 (stereo not given),0.977,64.4,-0.102,-6.43*,1.7
Cn1c(SCC(=O)N2CCCCC2)nc2cccnc21,0.702,99.8,-0.22,0.0442,1
CC1CC(C)(C)N(C(=O)CN2C(=O)c3ccccc3C2=O)c2ccccc21 (stereo not given),·,·,·,4.5*,·
O=S(=O)(c1ccccc1)c1cnc(-c2cccnc2)nc1-c1ccccc1,·,·,·,·,0.9
CCn1cc(C(=O)Nc2cccc(NC(C)=O)c2)c2cc(OC)c(OC)cc2c1=O,0.105,106.4,-0.228,·,1.5
N#CC1=C(N)Oc2n[nH]c(-c3cccs3)c2C1C1C=CCCC1 (stereo not given),·,·,·,-1.34,0.8
Cc1cccc(COCCN2CCN(S(=O)(=O)c3ccccc3)CCC2=O)c1,·,·,·,-0.238,·
CCOC(=O)NCc1ccc(S(=O)(=O)Nc2c(C)cccc2C)cc1,·,·,·,-0.335,0.9
O=C(N[C@H](CO)Cc1ccccc1)c1ccco1,·,·,·,0.661,·
CCCCCCCCCCSc1n[nH]c(NC(C)=O)n1,·,·,·,-2.35,2.9*
COc1ccc(OC)c(NC(=O)CSc2nnc(C3CCCCC3)n2-c2ccccc2)c1,·,·,·,-7.35*,·
Cc1ccc2c(c1)c(C)c(C)n2CC(O)Cn1nc(C)c(Br)c1C (stereo not given),0.0965,99.8,1.62,-3.29,1.5
O=C(c1cc2sccc2n1Cc1ccc(F)cc1)N1CCCc2ccccc21,·,·,·,-3.79*,·
